# From publication PMC5540273 (PLoS ONE, 2017)
# Where two headings read alike, the source gives them in different places.
# How the values were obtained:
# EPHA3 = settings: concentration: 1 μM, replicates: in singlicate; n = 1
# EPHA4 = settings: concentration: 1 μM, replicates: in singlicate; n = 1
# EPHA5 = settings: concentration: 1 μM, replicates: in singlicate; n = 1
# EPHA6 = settings: n = 1
# EPHA7 = settings: concentration: 1 μM, replicates: in singlicate; n = 1
# EPHA8 = settings: concentration: 1 μM, replicates: in singlicate; n = 1
# EPHB1 = settings: concentration: 1 μM, replicates: in singlicate; n = 1
# EPHB2 = settings: concentration: 1 μM, replicates: in singlicate; n = 1
# EPHB3 = settings: concentration: 1 μM, replicates: in singlicate; n = 1
# EPHB4 = settings: concentration: 1 μM, replicates: in singlicate; n = 1
# EPHB6 = settings: concentration: 1 μM, replicates: in singlicate; n = 1
# ERBB2 = settings: concentration: 1 μM, replicates: in singlicate; n = 1
# ERBB3 = settings: concentration: 1 μM, replicates: in singlicate; n = 1
# ERBB4 = settings: concentration: 1 μM, replicates: in singlicate; n = 1
# ERK1 = system: T1, ERK1; settings: concentration: 1 μM, replicates: in singlicate; n = 1
# T1 construct: gene MAPK3
# ERK2 = system: T2, ERK2; settings: concentration: 1 μM, replicates: in singlicate; n = 1
# T2 construct: gene MAPK1
# ERK3 = system: T3, ERK3; settings: concentration: 1 μM, replicates: in singlicate; n = 1
# T3 construct: gene MAPK6
# ERK4 = system: T4, ERK4; settings: concentration: 1 μM, replicates: in singlicate; n = 1
# T4 construct: gene MAPK4
# ERK5 = system: T5, ERK5; settings: concentration: 1 μM, replicates: in singlicate; n = 1
# T5 construct: gene MAPK7
# ERK8 = system: T6, ERK8; settings: concentration: 1 μM, replicates: in singlicate; n = 1
# T6 construct: gene MAPK15
# [1] = concentration: 1 μM, replicates: in singlicate
# 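Note: KINOMEscan kinase panel screen.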
smiles,measurement,setting,value
O=C(NCCNc1ccnc(Nc2ccc(F)cc2)n1)c1cc2ccccc2s1 [GSK1379874],%Inh,EPHA3,0%
same,%Inh,EPHA4,0%
same,%Inh,EPHA5,0%
same,%Inh,EPHA6; [1],0%
same,%Inh,EPHA7,6%
same,%Inh,EPHA8,18%
same,%Inh,EPHB1,0%
same,%Inh,EPHB2,0%
same,%Inh,EPHB3,12%
same,%Inh,EPHB4,0%
same,%Inh,EPHB6,11%
same,%Inh,ERBB2,1%
same,%Inh,ERBB3,0%
same,%Inh,ERBB4,51%
same,%Inh,ERK1,0%
same,%Inh,ERK2,0%
same,%Inh,ERK3,0%
same,%Inh,ERK4,3%
same,%Inh,ERK5,0%
same,%Inh,ERK8,0%
O=C1NC(=O)C(N2CCc3ccccc32)=C1c1cccc(Cl)c1 [SB-408010],%Inh,EPHA3,0%
same,%Inh,EPHA4,19%
same,%Inh,EPHA5,17%
same,%Inh,EPHA6; [1],18%
same,%Inh,EPHA7,0%
same,%Inh,EPHA8,0%
same,%Inh,EPHB1,0%
same,%Inh,EPHB2,3%
same,%Inh,EPHB3,23%
same,%Inh,EPHB4,22%
same,%Inh,EPHB6,0%
same,%Inh,ERBB2,0%
same,%Inh,ERBB3,0%
same,%Inh,ERBB4,0%
same,%Inh,ERK1,0%
same,%Inh,ERK2,12%
same,%Inh,ERK3,0%
same,%Inh,ERK4,0%
same,%Inh,ERK5,0%
same,%Inh,ERK8,9%
Cc1cccc(Cn2ccn3c(=O)cc(N4CCOCC4)nc23)c1 [GSK2297542],%Inh,EPHA3,12%
same,%Inh,EPHA4,10%
same,%Inh,EPHA5,0%
same,%Inh,EPHA6; [1],9%
same,%Inh,EPHA7,0%
same,%Inh,EPHA8,19%
same,%Inh,EPHB1,23%
same,%Inh,EPHB2,0%
same,%Inh,EPHB3,13%
same,%Inh,EPHB4,15%
same,%Inh,EPHB6,24%
same,%Inh,ERBB2,1%
same,%Inh,ERBB3,0%
same,%Inh,ERBB4,27%
same,%Inh,ERK1,20%
same,%Inh,ERK2,5%
same,%Inh,ERK3,27%
same,%Inh,ERK4,32%
same,%Inh,ERK5,0%
same,%Inh,ERK8,0%
Cc1nnc(-c2ccc3occ(-c4ccc(C(C)O)cc4)c3c2)o1 (stereo not shown),%Inh,EPHA3,0%
same,%Inh,EPHA4,30%
same,%Inh,EPHA5,0%
same,%Inh,EPHA6; [1],52%
same,%Inh,EPHA7,3%
same,%Inh,EPHA8,0%
same,%Inh,EPHB1,9%
same,%Inh,EPHB2,15%
same,%Inh,EPHB3,12%
same,%Inh,EPHB4,13%
same,%Inh,EPHB6,15%
same,%Inh,ERBB2,0%
same,%Inh,ERBB3,9%
same,%Inh,ERBB4,0%
same,%Inh,ERK1,0%
same,%Inh,ERK2,0%
same,%Inh,ERK3,15%
same,%Inh,ERK4,10%
same,%Inh,ERK5,7%
same,%Inh,ERK8,31%
O=c1cc(N2CCOCC2)nc2n(Cc3cccc(Cl)c3Cl)c(C3CC3)nn12 [GSK2358994],%Inh,EPHA3,0%
same,%Inh,EPHA4,11%
same,%Inh,EPHA5,6%
same,%Inh,EPHA6; 1 µM,0%
same,%Inh,EPHA7,0%
same,%Inh,EPHA8,9%
same,%Inh,EPHB1,0%
same,%Inh,EPHB2,0%
same,%Inh,EPHB3,7%
same,%Inh,EPHB4,3%
same,%Inh,EPHB6,33%
same,%Inh,ERBB2,0%
same,%Inh,ERBB3,9%
same,%Inh,ERBB4,0%
same,%Inh,ERK1,0%
same,%Inh,ERK2,11%
same,%Inh,ERK3,0%
same,%Inh,ERK4,0%
same,%Inh,ERK5,0%
same,%Inh,ERK8,13%
